Source: PubChem
An excerpt weighted towards active compounds, which were near 5.3% of everything screened.
SUMO Mot1 rescue: SUMOylation pathway inhibition by Mot1-301 growth rescue. growth rescue, % at 18.8 µM. hit rate 1% among 320,000. S. cerevisiae Mot1-301 growth rescue, ATP luminescence, 38.5C; percent above DMSO median, 100 means doubled. AID 2716;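 active = every valid replicate shows activation above 250% relative to neutral control wells; inactive = the rest, any valid replicate at or below 250%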;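 also: OY570 slx delta 5 strain wells were the positive control but not used for scaling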
M18AAP inhibitor: blocks P. falciparum M18 aspartyl aminopeptidase; hit rate 1.2% among 290,000; recombinant PfM18AAP, H-Glu-NHMec fluorogenic cleavage; inhibition, % at 7.35 µM; AID 1822;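 active = inhibition above the campaign mean inhibition over all tested compounds plus 3 SD, cut at about 28% in these data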;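 also: 0% = plate median of test compound wells and 100% = 2 mM ZnCl2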
ALR inh: blocks human ALR sulfhydryl oxidase activity. P55789. purified ALR, DTT oxidation, H2O2 HRP-luminol luminescence. inhibition, % (test concentration not listed). hit rate 3.8% among 290,000. AID 485317;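 active = mean replicate inhibition above about 79%, with every replicate also reaching it, limit read from the data; inconclusive = only one of the two criteria met; inactive = mean below limit and not every replicate reaching it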
Target sequence (P55789 whole entry, looked up): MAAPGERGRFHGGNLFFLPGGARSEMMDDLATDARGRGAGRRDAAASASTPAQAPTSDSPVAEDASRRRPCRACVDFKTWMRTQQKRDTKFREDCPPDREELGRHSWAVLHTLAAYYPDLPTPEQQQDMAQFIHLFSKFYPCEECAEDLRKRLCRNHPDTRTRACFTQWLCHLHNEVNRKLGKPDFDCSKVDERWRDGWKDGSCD
HIF activator: HIF pathway transcriptional activation. U2OS HRE-luciferase reporter, luminescence; normalized: DMSO 0%, desferrioxamine 100%. activation, % at 7.5 µM (by protocol). hit rate 0.32% among 300,000. AID 1910;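 active = mean activation of at least 10% of the iron chelator positive control signal, with at least half of replicates also reaching 10%; inconclusive = mean and replicate majority disagree about reaching 10%; inactive = mean and most replicates under 10%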
* hit, by the source's call; i = inactive; ? = inconclusive; nt = no result given.

SMILES	SUMO Mot1 rescue	M18AAP inhibitor	ALR inh	HIF activator
Cc1cccc(Nc2c(-c3ccc(N4CCOCC4)cc3)nc3ncccn23)c1	-1	-1	95*	0
CC1CCCN(C(=O)Cn2nnc(-c3ccc(S(C)(=O)=O)cc3)n2)C1 (centres undefined)	0	-4	-3	-1
CC(C)(CNC(=O)Cc1ccc(Cl)cc1Cl)N1CCCCC1	10	-1	2	-1
O=C(NNc1ccccc1)Nc1ccccc1F	47	30*	0	0
O=C(NCCCn1cccn1)c1cc(COc2ccc(F)cc2Cl)on1	4	30*	-2	1
CCn1c(Cc2ccccc2)nnc1SCC(=O)Nc1ccc(N)cc1	93	-2	87*	0
O=C(CSc1nncn1-c1ccccc1)NC1CCCCC1	-11	-3	nt	-1
NNC(=O)c1cccc(COc2ccc(Br)cc2)c1	-13	-9	97*	-1
Oc1c(CN2CCOCC2)cc(COCc2ccccc2)c2cccnc12	-5	7	37	53*
CCN(c1ccccc1)S(=O)(=O)c1cccc(C(=O)NCc2ccccn2)c1	nt	nt	nt	0
C=C(C(=O)c1ccccc1)C(C)C(=C)C(=O)c1ccccc1	63	4	87*	-1
CC(=O)Nc1ccc(NC(=O)Oc2ccccc2)cc1	109	-1	nt	nt
S=c1[nH]c2ccc(Cl)cc2s1	43	13	99*	-14
Cc1ccc(-c2nnc3c4ccccc4c(C)nn23)cc1S(=O)(=O)N1CCN(C)CC1	-7	4	nt	nt
Cc1nc(NC(=O)CSc2ccc(-c3nc4ccccc4[nH]3)cn2)sc1C	-6	12	99*	-2
CC(C)CCn1c(N2CCCC2)nc2c1c(=O)n(C)c(=O)n2C	-7	-5	57	-2
O=C(CCCN1C(=O)c2cccnc2C1=O)Nc1ccc(Br)cc1	-10	0	-2	0
COc1cc(C(=O)Nc2nnc(C3=COCCO3)o2)cc(OC)c1OC	-12	5	-3	0
O=C(O)COc1ccccc1/C=C1\SC(=S)N(/N=C/c2ccccc2O)C1=O	-6	33*	66	-1
COc1cccc(CNC(=O)Cn2ccc3cc(S(=O)(=O)N4CCC(C)CC4)ccc32)c1	16	-3	-12	nt
Nc1sc2c(c1C(=O)NC1CC1)CCCC2	13	nt	9	nt
CC(C)(C)NC(=O)c1oc2ccccc2c1COc1ccccc1	3	-9	?	-1
COc1cc(NC(=S)NCc2cccnc2)cc(OC)c1	-14	-12	-6	0
CNC(=O)CCC(=O)Nc1ccc(C)cc1	9	1	-26	-1
O=C(/C=C/c1ccco1)NC(=S)Nc1cccc(C(=O)O)c1	-22	19	96*	1
SMILES	SUMO Mot1 rescue	M18AAP inhibitor	ALR inh	HIF activator
CCOC(=O)c1c(C)[nH]c(C(=O)Nc2cc(OCC)c(N3CCOCC3)cc2OCC)c1C	22	nt	-13	nt
CCCCC(NC(=O)Cc1c(C)c2cc3c(C)c(C)oc3c(C)c2oc1=O)C(=O)O (centres undefined)	-11	2	97*	-1
OCCNc1c2ccccc2nc2ccccc12	11	-2	-15	24*
CC(=O)NC(Cc1c[nH]c2ccccc12)C(=O)OCC(=O)Nc1ccc2c(c1)OCO2 (centres undefined)	40	6	89*	0
O=C(NC(=S)Nc1ccccc1N1CCOCC1)c1ccco1	3	0	96*	0
COc1ccc(/C=N/NC(=O)CNc2n[nH]c(=O)[nH]c2=O)cc1OC	-6	-6	-20	0
CNC(=S)NNC(=O)COc1ccc(C)c(C)c1	6	22	90*	0
COc1ccc(/C=N/n2cnnc2)cc1Br	-1	-5	-1	0
O=C(NCC1CC1)[C@]1(C(F)(F)F)C[C@H](CCC2CCCCC2)CCCO1	27	nt	-11	2
COC(=O)c1ccc(CNC(=O)COC(=O)CCN2C(=O)C3CC=CCC3C2=O)cc1 (centres undefined)	18	nt	-6	0
CC[n+]1c(C)sc2sc3ccccc3c21	40	60*	55	0
COc1ccc(N=C2SC(CC(=O)Nc3ccccc3)C(=O)N2Cc2ccccn2)cc1 (centres undefined)	-16	-9	-6	1
COc1ccc(/C=C\C(=O)c2c(O)ccc3c(C)cc(=O)oc23)cc1	-18	4	97*	0
O=C(NCCN1CCCc2ccccc21)C1CCC(=O)N(CCc2ccccc2)C1 (centres undefined)	15	14	86*	0
COc1cc(/C=N/NC(=O)CNc2n[nH]c(=O)[nH]c2=O)ccc1O	13	2	98*	-1
O=C(CC1C(=O)Nc2ccccc2N1CC(=O)N1CCCC1)Nc1ccc(Br)cc1 (centres undefined)	-23	nt	98*	nt
C=CCOc1ccc(/C=N/NC(=O)C(=O)N2CCCCCC2)cc1OC	5	-2	nt	0
COc1ccc(-c2cc(C(=O)NC(C)c3ccccn3)c3ccccc3n2)cc1OC (centres undefined)	-8	nt	2	nt
Nc1nc(N2CCN(c3ccc(F)cc3)CC2)n[nH]1	-10	9	98*	0
CCCCCCSc1nc(O)c(C2OC(=O)c3c2ccc(OC)c3OC)c(=O)n1CC (centres undefined)	-14	10	98*	0
O=C(CS(=O)(=O)c1ccccc1)Nc1nc(-c2ccccc2)cs1	i	5	99*	1
NC(=O)C1CC(=O)N(c2ccc(OCc3ccccc3Cl)cc2)C1 (centres undefined)	-12	-12	-2	1
C=CCc1ccc(OCCOCCN(C)C)c(OC)c1	70	18	nt	1
Nc1cccc2c1C(=O)N(C(=O)/C=C/c1cccc(F)c1)C2=O	-18	-7	98*	0
Clc1ccc(Sc2oc(/C=N/n3cnnc3)cc2Br)cc1	91	10	-12	0
SMILES	SUMO Mot1 rescue	M18AAP inhibitor	ALR inh	HIF activator
COCCNC(=O)C(=O)c1cc(C)n(-c2ccc([N+](=O)[O-])cc2)c1C	-13	0	97*	0
O=C(NCCCN1CCOCC1)c1ccc2c(c1)N(Cc1ccccc1)C(=O)c1ccccc1S2	-11	2	1	0
O=C(NCCc1ccccc1)c1cc2sccc2n1Cc1ccccc1	1	-3	-2	75*
CCN(CC)c1ccc(C=Nc2ccccc2)c(O)c1	476	3	22	0
CCCCNC(=O)CC1N=C2c3ccccc3N=C(SCC(=O)Nc3ccc(OC)cc3)N2C1=O (centres undefined)	nt	8	96*	-23
Cc1ccccc1CSCC(=O)NC1CCCC1	9	2	nt	0
FC(F)(F)c1ccc(Nc2nnnc3ccccc23)cc1	-10	-14	-38	2
O=C(NNc1c(F)c(F)cc(F)c1F)c1ccc(Cl)nc1	12	11	96*	1
O=C1CC(N2CCN(S(=O)(=O)c3ccc([N+](=O)[O-])cc3)CC2)C(=O)N1c1ccccc1F (centres undefined)	14	nt	-25	nt
CN1C=CC=C/C1=C(\C#N)c1nc2ccccc2[nH]1	4	-2	99*	0
CC1(S(=O)(=O)O)CC(=O)c2ccccc2C1=O (centres undefined)	-9	1	93*	0
CN(C)S(=O)(=O)c1ccc(C(=O)OCC(=O)NCc2ccco2)cc1	-3	3	-6	0
O=C(NNS(=O)(=O)c1ccc2ccccc2c1)c1cc(-c2ccccn2)nc2ccccc12	36	-6	96*	0
CCCOC(=O)Nc1ccc(N2CCCCC2)cc1	0	-26	97*	1
